Sampled rows, rich in hits. Any-hit rate of the full collection: about 12%.
Sm TGR inh = blocks Schistosoma mansoni thioredoxin glutathione reductase | actives 3% (n = 360,000) | Potency, µM (series often up to 114 µM), inactives show at the top dose activity change, negative = inhibition, actives largely listed as inhibitors | Q962Y6 | AID 485364 | purified TGR, DTNB reduction, TNB absorbance 405 nm; further: on the % scale 0 is the no-effect control and ±100 the full control effect; nearly all actives have a fitted effect of over 60% in size
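First, TGR (20 nM dispensed) and NADPH were mixed with compound. Second, a 15 min room-temperature incubation followed. Third, further NADPH and then DTNB were added to start the reaction. Finally, TNB absorbance was monitored kinetically.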
Pf growth 96h = P. falciparum growth inhibition at 96 hour, primary screen for plastid delayed-death inhibitors | P. falciparum luciferase reporter growth, 96 h | Potency, µM (doses to about 28.7 µM), for inactives: at the highest dose activity change, negative = inhibition, most hits filed as inhibitors | actives 6.9% (n = 320,000); further: on the % scale 0 is the no-effect control and ±100 the full control effect
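Cell-based qHTS: luciferase-tagged P. falciparum in erythrocytes (2% hematocrit, 0.05% parasitemia final) incubated with compounds for 96 hours, 37 C, 5% CO2; luciferase detection reagent then added and luminescence measured.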
SARS PLP yeast = blocks SARS-CoV papain-like protease in a yeast assay. S. cerevisiae expressing SARS-CoV PLpro, growth rescue. Potency, µM (top dose mostly 32.9 µM), without a hit: at the top dose activity, positive = growth rescue, usual class: activators. actives 0.19% (n = 330,000). AID 485353; calls by dose curve; further: 0% is about no effect; nearly all actives have a fitted effect of over 55% in size
Pf growth 48h = P. falciparum growth inhibition at 48 hours (one generation); P. falciparum luciferase growth in erythrocytes, 48 h; Potency, µM (doses to about 28.7 µM), for inactives: top-dose activity change, negative = inhibition, actives largely listed as inhibitors; actives 5.9% (n = 310,000); AID 504832; further: on the % scale 0 is the no-effect control and ±100 the full control effect
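A one-generation exposure of luciferase-tagged malaria parasites in RPMI 1640/Albumax erythrocyte culture, 37 C and 5% CO2. Inhibition is inferred from decreased luminescence after adding detection reagent.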
Active calls of the source: *; ? = inconclusive; . = no result shown; [ ] = another dose, or the depositor's remark. Unless noted, the call rests on the fitted dose curve; in most records, active means well fitted curve in the direction sought with a large enough effect; inconclusive means small, poorly fitted or top-dose-only effect, or another doubt; inactive means no such curve, though single readings can be large; an effect the other way counts as inactive or inconclusive. Potency means the concentration at half of the fitted maximal effect.

SMILES | Sm TGR inh | Pf growth 96h | SARS PLP yeast | Pf growth 48h
CC1CCN(C(=O)c2cc(Cl)ccc2NC(=O)c2ccco2)CC1 | 6.0% | 2.33µM* | -0.3% | 6.5%
CCOc1ccc(CNC(=O)c2ccc3c(c2)c(C)c(C)n3Cc2ccccc2)cc1OC | 6.6% | . | . | .
N#Cc1ccc(OC(=O)c2cc(-c3ccc(Cl)cc3)on2)cc1 | -3.3% | . | . | .
COc1ccc(CC(=O)Nc2cc(S(=O)(=O)N3CCOCC3)ccc2N2CCCC2)cc1OC | . | . | 6.6% | .
Cc1cc(C)n2nc3nc(N4CCCCC4)nc(-c4ccco4)c3c2n1 | 1.41µM* | -18.9% | -1.3% | ?
COc1ccc(S(=O)(=O)N2CCC(C(=O)NC(c3nc4ccccc4[nH]3)C(C)C)CC2)cc1 (stereo unspecified) | -7.1% | ? | -3.2% | 10.4µM*
COc1cccc(CNCCSc2nnnn2C)c1OCc1ccc(Cl)cc1Cl | 2.3% | . | . | .
CCOc1ccccc1CN1C(=O)c2ccccc2C1C(=O)NC1CCCCCC1 (stereo unspecified) | 1.2% | . | . | .
Cc1cccc(NC(=S)Nc2ccccn2)c1 | ? | 33.1% | 0.4% | 47.3%
Cc1cc(Nc2ccccc2)nc(NCc2ccccc2)n1 | -4.1% | ? | -28.7% | 0.586µM*
O=C(NC1CC(=O)N(c2cccc(F)c2)C1)c1ccc(S(=O)(=O)N2CCCCC2)cc1 (stereo unspecified) | 0.1% | . | . | .
CCOc1ccc(S(=O)(=O)N2CCOCC2)cc1NC(=O)CN1C(=O)NC(C)(c2ccc(C)cc2)C1=O (stereo unspecified) | 0.5% | ? | 1.2% | 10.4µM*
CC(C)(C)c1ccc(C(=O)NCC(=O)NCc2ccccn2)cc1 | 5.1% | 36.9% | -11.8% | 35.0%
Cc1ccc(C)c(Nc2nnc(-c3ccc(C)c(S(=O)(=O)NCC4CCCO4)c3)c3ccccc23)c1 (stereo unspecified) | 5.8% | . | . | .
COc1ccccc1-c1cc(C(=O)N2CCN(S(=O)(=O)c3ccc(C)cc3)CC2)[nH]n1 | -13.8% | 14.7µM* | -2.0% | 0.465µM*
CCC(=O)N1CCc2cc(S(=O)(=O)NCCC(=O)Nc3ccc(C)cc3)ccc21 | -8.2% | . | . | .
O=C(NC(NC(=S)Nc1ccccc1C(=O)O)C(Cl)(Cl)Cl)c1ccco1 (stereo unspecified) | -2.6% | -30.1% | 6.1% | -2.5%
Cc1ccc(C(c2c(C)n(C)n(-c3ccccc3)c2=O)c2c(C)n(C)n(-c3ccccc3)c2=O)s1 | 25.1µM* | ? | 28.3% | ?
O=C/C=C/c1c(-c2ccccc2)cc2oc3ccccc3cc1-2 | 20µM* | ? | -11.2% | ?
CC(C)CNC(=O)c1cccc(Cn2cc(Cl)cn2)c1 | 2.6% | 10.4µM* | 4.6% | -4.2%
COc1ccccc1-n1cc(-c2ccc(Br)cc2)[nH]c1=S | 1.1% | 11.5% | 2.2% | ?
Cc1cc(Cl)ccc1N(CC(=O)NCCSCc1ccco1)S(C)(=O)=O | 17.8µM* | 11.8% | 1.1% | 3.3%
CC1CCN(C(=O)Cn2cc(SCc3cccc(F)c3)c3ccccc32)CC1 | 1.0% | . | . | .
COC(=O)c1ccc(NC(=O)c2cn(-c3ccccc3)nc2-c2ccncc2)cc1 | 3.7% | ? | -0.3% | 11.7µM*
COc1ccc(-c2noc(-c3ccc(NC4CCCCC4)c([N+](=O)[O-])c3)n2)cc1 | 0.3% | . | . | .
SMILES | Sm TGR inh | Pf growth 96h | SARS PLP yeast | Pf growth 48h
CC(c1ccccc1)n1c(-c2cccs2)nc2c(c(=O)c3ccccc3n2C)c1=O (stereo unspecified) | -5.8% | -4.8% | -1.7% | 9.28µM*
COc1cc(NC(=S)NC2CC2)c(OC)cc1Cl | 39.8µM* | 11.4% | ? | 4.7%
CC(=O)c1ccc(OCCCC(=O)Nc2cccc(-c3nn[nH]n3)c2)cc1 | -8.4% | 10.8% | 4.9% | 1.6%
CN1C(=O)c2ccc(C(=O)Nc3ccccc3O)cc2C1=O | 6.8% | ? | -1.0% | 5.4%
Cc1sc(NC(=O)C2CSC3(C)CCC(=O)N23)nc1-c1ccccc1 (stereo unspecified) | -0.5% | ? | 5.9% | ?
COc1ccc(C(=O)Nc2cc(Cl)ccc2N2CCOCC2)cc1S(=O)(=O)N1CCOCC1 | -1.8% | ? | -2.8% | 10.4µM*
C=CCn1c(SCC(=O)N(CC)C2CCS(=O)(=O)C2)nc2cc(C(=O)O)ccc2c1=O (stereo unspecified) | -9.0% | 8.6% | -0.4% | -17.5%
CN(Cc1ccc(C(C)(C)C)cc1)C(=O)c1ccc2c(=O)n3c(nc2c1)CCC3 | 0.3% | ? | 0.2% | 13.1µM*
COc1ccc(N(CC(=O)N2CCN(c3ccccc3F)CC2)S(=O)(=O)c2c(C)n[nH]c2C)cc1 | 1.5% | ? | 0.6% | ?
CCOC(CNC(=O)c1cccn2c(=O)c3cc(Cl)ccc3nc12)OCC | 0.6% | ? | 1.8% | .
Cc1nccn1CC(O)Cn1c2ccccc2c2ccccc21 (stereo unspecified) | -2.6% | -12.1% | -27.5% | ?
CCC(C(=O)N(C)Cc1ccccc1)n1nc(C)c2sc3ccccc3c2c1=O (stereo unspecified) | -5.8% | . | . | .
O=C(CSc1nnc2ccccn12)NNC(=O)c1ccccc1F | . | . | -0.5% | .
Cc1nc2c(C)cccc2c(SC(=N)N)c1CC=C(Cl)Cl | ? | -1.1% | -0.4% | -0.7%
O=C(Nc1ncc2c(n1)CC(c1ccco1)CC2=O)c1ccco1 (stereo unspecified) | 20µM* | 35.6% | 0.5% | -1.5%
CCNC(=O)CC1C(=O)N(c2ccc(C)cc2)C(=O)N1CCC(C)C (stereo unspecified) | 7.5% | 11.7µM* | -0.5% | 14.2%
CCCOc1ccc(C2C(C(=O)/C=C/c3ccco3)=C(O)C(=O)N2CCN2CCOCC2)cc1OC (stereo unspecified) | 8.91µM* | -21.2% | 1.1% | 14.8%
N#Cc1nc(-c2ccc(COc3ccc(Cl)cc3)o2)oc1N1CCC(C(N)=O)CC1 | -1.1% | . | . | .
O=c1cc(N2CCCCC2)c(-c2ccccc2)nn1Cc1ccccc1Cl | 16.6% | 2.62µM* | -8.0% | 3.29µM*
CCCCCn1c(=O)[nH]c2cc(C(=O)N3CCN(c4cccc(C(F)(F)F)c4)CC3)ccc2c1=O | 9.4% | . | . | .
COC(=O)C1CCN(C(=O)COC(=O)/C=C/c2ccc(O)c(OC)c2)CC1 | . | . | 1.0% | .
O=C(c1nc2ccc(Cl)cn2c1CNCCc1cnccn1)N1CCCCCCC1 | 7.4% | 44.8% | -3.8% | 40.7%
CS(=O)(=O)c1ncc(Cl)c(C(=O)Nc2ccc3ccccc3c2)n1 | . | 6.3% | -3.4% | 1.1%
CC1CCCC(NC(=O)c2ccc3c(=O)n(CC4CCCO4)c(=O)[nH]c3c2)C1C (stereo unspecified) | -23.1% | ? | -5.5% | 2.62µM*
CC(Sc1n[nH]c(N)n1)C(=O)C12CC3CC(CC(C3)C1)C2 (stereo unspecified) | 1.3% | 0.0% | -1.6% | .
C#CCOCCOCCOCCNc1nc(N2CCN(C(=O)CCCCCCCCCCNC(=O)Cn3cc(C[C@@H](C)O)nn3)CC2)nc(N2CCN(C(=O)CCCCCCCCCCNC(=O)[C@H](CO)n3cc(CCCSC)nn3)CC2)n1 | 2.9% | 0.147µM* | 6.3% | 0.147µM*
Cc1cc(=O)[nH]c(SCc2ccccc2)n1 | 2.8% | 2.7% | 5.5% | 11.7µM*
CCOC(=O)c1c(NC(=O)/C=C/C(=O)O)sc(C)c1-c1ccc(C)c(C)c1 | 2.9% | 17.3% | -1.1% | 9.28µM*

Source: PubChem
